# Results taken from paper PMC7862700, “An all-to-all approach to the identification of sequence-specific readers for epigenetic DNA modifications on cytosine”.
# Assays:
# Assay in all cases: DAPPL (digital affinity profiling via proximity ligation, sequencing); 10 mM Tris-HCl pH 7.5, 50 mM NaCl, 1 mM DTT, 4% glycerol, room temperature, 30 min; GST-TFs on glutathione beads, 16-mer random dsDNA library, 0.1% formaldehyde crosslink after washing; high values mean tight binding
# FEV = target: T1, FEV (Homo sapiens, UniProt Q99581 1-238); conditions: protein: recombinant; tags: N-terminal GST; dsDNA, one strand shown
# T1 sequence: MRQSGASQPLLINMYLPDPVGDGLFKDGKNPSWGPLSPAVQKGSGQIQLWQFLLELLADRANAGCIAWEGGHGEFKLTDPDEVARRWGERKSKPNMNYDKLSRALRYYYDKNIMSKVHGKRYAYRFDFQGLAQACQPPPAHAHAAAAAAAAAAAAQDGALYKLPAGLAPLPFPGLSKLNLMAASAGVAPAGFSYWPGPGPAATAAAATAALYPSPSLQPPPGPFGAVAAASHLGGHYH
# Outline: (§1)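 In yeast, human transcription factors were expressed with a GST fusion, then pulled down on glutathione beads and given DNA barcodes. Pooled with a tag-only sample, they were exposed to 200 nmole of a 16-mer random double-stranded DNA library (Tris/NaCl/DTT/glycerol buffer, room temperature, 30 min), washed, crosslinked with 0.1% formaldehyde, proximity-ligated using BsaI/T4 ligase for 1 h at 37 °C, PCR-amplified and read on an Illumina NextSeq500. Each hexamer's frequency of reads for a factor, divided by the matching frequency for the tag-only sample, gives the binding signal.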
# ETV5 = ETV5 (Homo sapiens, UniProt P41161 1-510); conditions: protein: recombinant; tags: N-terminal GST; dsDNA, one strand shown
# Outline: as §1
# HSF1 = HSF1 (Homo sapiens, UniProt Q00613 1-529); conditions: protein: recombinant; tags: N-terminal GST; chain copies: 3; dsDNA, one strand shown
# Outline: as §1
# SPIC = target: T2, SPIC (Homo sapiens, UniProt Q8N5J4 1-248); conditions: protein: recombinant; tags: N-terminal GST; dsDNA, one strand shown
# T2 sequence: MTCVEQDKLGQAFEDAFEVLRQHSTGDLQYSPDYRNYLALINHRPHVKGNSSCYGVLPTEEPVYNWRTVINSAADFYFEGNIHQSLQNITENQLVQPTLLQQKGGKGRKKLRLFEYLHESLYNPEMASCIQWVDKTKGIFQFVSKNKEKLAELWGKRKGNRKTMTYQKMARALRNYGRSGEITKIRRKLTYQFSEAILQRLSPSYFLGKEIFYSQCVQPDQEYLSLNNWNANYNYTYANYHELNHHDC
# Outline: as §1
# ELF4 = ELF4 (Homo sapiens, UniProt Q99607 1-663); conditions: protein: recombinant; tags: N-terminal GST; dsDNA, one strand shown
# Outline: as §1
# ELK4 = target: T3, ELK4 (Homo sapiens, UniProt P28324-2 1-405); conditions: protein: recombinant; tags: N-terminal GST; dsDNA, one strand shown
# T3 sequence: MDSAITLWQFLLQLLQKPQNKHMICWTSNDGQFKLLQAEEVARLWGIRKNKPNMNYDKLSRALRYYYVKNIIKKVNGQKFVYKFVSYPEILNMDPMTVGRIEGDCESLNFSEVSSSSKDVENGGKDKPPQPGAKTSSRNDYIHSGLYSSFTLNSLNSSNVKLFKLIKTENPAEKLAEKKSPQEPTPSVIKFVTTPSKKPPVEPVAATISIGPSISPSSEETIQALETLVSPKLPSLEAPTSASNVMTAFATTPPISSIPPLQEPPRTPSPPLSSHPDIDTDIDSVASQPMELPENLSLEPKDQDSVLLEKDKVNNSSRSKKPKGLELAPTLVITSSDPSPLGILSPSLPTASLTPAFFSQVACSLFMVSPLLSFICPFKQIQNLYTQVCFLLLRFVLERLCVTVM
# Outline: as §1
# ETV2 = target: T4, ETV2 (Homo sapiens, UniProt O00321 1-342); conditions: protein: recombinant; tags: N-terminal GST; dsDNA, one strand shown
# T4 sequence: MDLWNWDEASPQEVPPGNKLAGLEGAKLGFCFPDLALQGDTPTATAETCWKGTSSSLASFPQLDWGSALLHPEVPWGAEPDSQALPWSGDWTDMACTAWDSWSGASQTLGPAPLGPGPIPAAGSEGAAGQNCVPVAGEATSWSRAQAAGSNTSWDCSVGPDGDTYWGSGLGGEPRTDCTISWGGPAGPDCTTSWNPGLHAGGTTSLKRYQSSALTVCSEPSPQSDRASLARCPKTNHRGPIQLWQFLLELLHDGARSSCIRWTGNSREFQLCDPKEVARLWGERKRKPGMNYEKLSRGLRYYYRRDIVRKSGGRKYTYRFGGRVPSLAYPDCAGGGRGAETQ
# Outline: as §1
# ELF3 = target: T5, ELF3 (Homo sapiens, UniProt P78545 1-371); conditions: protein: recombinant; tags: N-terminal GST; dsDNA, one strand shown
# T5 sequence: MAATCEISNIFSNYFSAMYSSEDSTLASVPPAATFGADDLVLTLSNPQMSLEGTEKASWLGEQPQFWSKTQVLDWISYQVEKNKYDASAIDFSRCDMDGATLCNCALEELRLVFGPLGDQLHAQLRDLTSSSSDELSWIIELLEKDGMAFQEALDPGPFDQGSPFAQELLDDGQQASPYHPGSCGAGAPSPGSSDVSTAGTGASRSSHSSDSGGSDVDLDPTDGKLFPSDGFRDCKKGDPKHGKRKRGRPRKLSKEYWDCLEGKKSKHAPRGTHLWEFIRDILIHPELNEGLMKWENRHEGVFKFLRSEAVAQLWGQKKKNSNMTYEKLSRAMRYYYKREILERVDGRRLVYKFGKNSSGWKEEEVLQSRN
# Outline: as §1
# ETV1 = ETV1 (Homo sapiens, UniProt P50549 1-477); conditions: protein: recombinant; tags: N-terminal GST; dsDNA, one strand shown
# Outline: as §1
# ERF = target: T6, ERF (Homo sapiens, UniProt P50548 1-548); conditions: protein: recombinant; tags: N-terminal GST; dsDNA, one strand shown
# T6 sequence: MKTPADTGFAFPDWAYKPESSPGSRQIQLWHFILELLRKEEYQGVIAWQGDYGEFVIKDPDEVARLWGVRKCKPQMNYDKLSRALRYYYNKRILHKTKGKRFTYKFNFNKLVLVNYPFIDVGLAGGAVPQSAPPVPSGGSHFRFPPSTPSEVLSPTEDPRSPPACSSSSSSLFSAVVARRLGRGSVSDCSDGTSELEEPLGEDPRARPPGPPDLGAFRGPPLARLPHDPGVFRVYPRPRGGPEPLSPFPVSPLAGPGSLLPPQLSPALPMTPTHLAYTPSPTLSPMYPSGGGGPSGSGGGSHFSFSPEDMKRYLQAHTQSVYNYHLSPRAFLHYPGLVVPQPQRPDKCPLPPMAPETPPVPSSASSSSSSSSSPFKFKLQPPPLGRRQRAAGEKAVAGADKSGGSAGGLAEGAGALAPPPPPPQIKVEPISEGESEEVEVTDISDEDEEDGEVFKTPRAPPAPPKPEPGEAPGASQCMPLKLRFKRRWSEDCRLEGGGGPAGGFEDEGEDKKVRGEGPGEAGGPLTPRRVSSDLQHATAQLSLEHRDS
# Outline: as §1
# ETV3L = target: T7, ETV3L (Homo sapiens, UniProt Q6ZN32 1-361); conditions: protein: recombinant; tags: N-terminal GST; dsDNA, one strand shown
# T7 sequence: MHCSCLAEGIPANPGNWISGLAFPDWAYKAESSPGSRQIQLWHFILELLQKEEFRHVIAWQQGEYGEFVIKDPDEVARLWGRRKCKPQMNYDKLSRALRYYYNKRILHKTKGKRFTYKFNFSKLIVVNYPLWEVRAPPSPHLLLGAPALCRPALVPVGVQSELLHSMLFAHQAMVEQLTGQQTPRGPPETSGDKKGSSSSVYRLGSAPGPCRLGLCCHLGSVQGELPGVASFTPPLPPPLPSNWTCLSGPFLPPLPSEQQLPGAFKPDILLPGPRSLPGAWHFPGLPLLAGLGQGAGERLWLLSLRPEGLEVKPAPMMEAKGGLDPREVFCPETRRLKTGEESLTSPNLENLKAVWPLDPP
# Outline: as §1
# ETS2 = target: T8, ETS2 (Homo sapiens, UniProt P15036 1-469); conditions: protein: recombinant; tags: N-terminal GST; dsDNA, one strand shown
# T8 sequence: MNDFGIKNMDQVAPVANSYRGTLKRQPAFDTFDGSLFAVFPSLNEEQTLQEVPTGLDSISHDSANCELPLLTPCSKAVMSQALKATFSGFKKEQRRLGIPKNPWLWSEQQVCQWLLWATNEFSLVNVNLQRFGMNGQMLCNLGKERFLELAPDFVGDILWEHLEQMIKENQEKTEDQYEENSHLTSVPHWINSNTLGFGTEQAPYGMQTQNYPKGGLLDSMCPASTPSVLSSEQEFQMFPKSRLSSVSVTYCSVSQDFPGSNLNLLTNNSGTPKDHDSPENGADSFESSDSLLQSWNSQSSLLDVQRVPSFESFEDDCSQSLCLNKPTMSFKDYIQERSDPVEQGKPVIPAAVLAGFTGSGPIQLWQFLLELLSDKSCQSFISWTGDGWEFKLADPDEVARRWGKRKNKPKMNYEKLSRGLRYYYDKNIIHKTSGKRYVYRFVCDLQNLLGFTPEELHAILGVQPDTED
# Outline: as §1
# SPDEF = target: T9, SPDEF (Homo sapiens, UniProt O95238 1-335); conditions: protein: recombinant; tags: N-terminal GST; dsDNA, one strand shown
# T9 sequence: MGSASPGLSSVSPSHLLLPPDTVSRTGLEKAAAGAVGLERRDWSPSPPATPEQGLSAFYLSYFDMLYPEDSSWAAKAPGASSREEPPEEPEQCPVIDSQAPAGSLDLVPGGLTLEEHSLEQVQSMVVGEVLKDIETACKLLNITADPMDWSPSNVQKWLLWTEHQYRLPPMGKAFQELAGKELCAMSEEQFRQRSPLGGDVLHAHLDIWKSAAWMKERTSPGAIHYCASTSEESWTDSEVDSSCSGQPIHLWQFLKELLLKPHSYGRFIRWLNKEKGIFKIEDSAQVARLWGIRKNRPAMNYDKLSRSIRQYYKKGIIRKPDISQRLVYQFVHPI
# Outline: as §1
# ETV7 = target: T10, ETV7 (Homo sapiens, UniProt Q9Y603 1-341); conditions: protein: recombinant; tags: N-terminal GST; dsDNA, one strand shown
# T10 sequence: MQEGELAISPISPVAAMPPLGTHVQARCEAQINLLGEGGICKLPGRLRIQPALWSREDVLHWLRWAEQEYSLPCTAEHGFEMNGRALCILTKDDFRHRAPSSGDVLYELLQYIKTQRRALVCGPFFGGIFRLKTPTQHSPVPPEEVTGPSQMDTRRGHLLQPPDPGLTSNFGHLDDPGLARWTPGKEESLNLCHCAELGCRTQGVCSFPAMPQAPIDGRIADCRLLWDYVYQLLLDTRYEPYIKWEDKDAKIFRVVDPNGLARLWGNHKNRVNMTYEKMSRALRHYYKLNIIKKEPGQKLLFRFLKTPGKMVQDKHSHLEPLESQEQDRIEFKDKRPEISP
# Outline: as §1
# ELF5 = target: T11, ELF5 (Homo sapiens, UniProt Q9UKW6-2 1-255); conditions: protein: recombinant; tags: N-terminal GST; dsDNA, one strand shown
# T11 sequence: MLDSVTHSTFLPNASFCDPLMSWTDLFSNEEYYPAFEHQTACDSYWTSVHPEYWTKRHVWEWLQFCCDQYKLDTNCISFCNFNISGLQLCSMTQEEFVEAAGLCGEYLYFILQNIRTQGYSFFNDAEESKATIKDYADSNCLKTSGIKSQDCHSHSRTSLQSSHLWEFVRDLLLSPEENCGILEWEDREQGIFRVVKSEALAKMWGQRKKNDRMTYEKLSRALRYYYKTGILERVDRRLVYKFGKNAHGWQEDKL
# Outline: as §1
# ETV3 = target: T12, ETV3 (Homo sapiens, UniProt P41162-2 1-143); conditions: protein: recombinant; tags: N-terminal GST; dsDNA, one strand shown
# T12 sequence: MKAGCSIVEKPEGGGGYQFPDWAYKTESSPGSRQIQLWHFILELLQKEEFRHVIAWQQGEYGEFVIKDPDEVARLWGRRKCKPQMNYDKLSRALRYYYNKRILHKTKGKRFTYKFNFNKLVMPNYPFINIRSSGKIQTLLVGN
# Outline: as §1
# ETV6 = ETV6 (Homo sapiens, UniProt P41212 1-452); conditions: protein: recombinant; tags: N-terminal GST; dsDNA, one strand shown
# Outline: as §1
# ETV1, sequence (P50549 whole entry): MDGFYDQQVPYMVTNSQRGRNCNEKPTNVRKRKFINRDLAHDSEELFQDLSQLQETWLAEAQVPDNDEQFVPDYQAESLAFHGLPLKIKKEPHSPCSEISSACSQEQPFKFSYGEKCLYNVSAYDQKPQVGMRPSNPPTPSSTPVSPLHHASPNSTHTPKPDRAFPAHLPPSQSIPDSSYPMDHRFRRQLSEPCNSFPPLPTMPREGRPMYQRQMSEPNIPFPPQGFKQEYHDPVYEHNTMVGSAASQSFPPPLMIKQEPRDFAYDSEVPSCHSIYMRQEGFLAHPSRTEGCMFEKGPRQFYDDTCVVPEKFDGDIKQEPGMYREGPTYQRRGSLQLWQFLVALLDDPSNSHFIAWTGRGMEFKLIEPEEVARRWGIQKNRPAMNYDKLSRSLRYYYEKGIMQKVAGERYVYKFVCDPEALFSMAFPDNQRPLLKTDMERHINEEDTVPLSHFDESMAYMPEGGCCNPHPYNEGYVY
# ETV5, sequence (P41161 whole entry): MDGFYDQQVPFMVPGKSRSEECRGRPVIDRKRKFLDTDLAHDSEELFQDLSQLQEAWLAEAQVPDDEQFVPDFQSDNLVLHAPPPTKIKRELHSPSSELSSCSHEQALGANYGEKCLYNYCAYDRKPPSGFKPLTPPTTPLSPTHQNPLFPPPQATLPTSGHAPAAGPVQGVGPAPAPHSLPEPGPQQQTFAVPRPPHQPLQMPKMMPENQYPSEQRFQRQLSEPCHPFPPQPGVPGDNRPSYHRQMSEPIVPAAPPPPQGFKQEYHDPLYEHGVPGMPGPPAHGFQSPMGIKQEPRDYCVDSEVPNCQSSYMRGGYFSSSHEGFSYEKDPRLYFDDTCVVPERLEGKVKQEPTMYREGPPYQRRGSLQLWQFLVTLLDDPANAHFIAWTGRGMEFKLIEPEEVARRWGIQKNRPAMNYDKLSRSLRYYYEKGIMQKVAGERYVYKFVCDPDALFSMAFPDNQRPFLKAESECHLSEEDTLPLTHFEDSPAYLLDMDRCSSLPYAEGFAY
# ELF4, sequence (Q99607 whole entry): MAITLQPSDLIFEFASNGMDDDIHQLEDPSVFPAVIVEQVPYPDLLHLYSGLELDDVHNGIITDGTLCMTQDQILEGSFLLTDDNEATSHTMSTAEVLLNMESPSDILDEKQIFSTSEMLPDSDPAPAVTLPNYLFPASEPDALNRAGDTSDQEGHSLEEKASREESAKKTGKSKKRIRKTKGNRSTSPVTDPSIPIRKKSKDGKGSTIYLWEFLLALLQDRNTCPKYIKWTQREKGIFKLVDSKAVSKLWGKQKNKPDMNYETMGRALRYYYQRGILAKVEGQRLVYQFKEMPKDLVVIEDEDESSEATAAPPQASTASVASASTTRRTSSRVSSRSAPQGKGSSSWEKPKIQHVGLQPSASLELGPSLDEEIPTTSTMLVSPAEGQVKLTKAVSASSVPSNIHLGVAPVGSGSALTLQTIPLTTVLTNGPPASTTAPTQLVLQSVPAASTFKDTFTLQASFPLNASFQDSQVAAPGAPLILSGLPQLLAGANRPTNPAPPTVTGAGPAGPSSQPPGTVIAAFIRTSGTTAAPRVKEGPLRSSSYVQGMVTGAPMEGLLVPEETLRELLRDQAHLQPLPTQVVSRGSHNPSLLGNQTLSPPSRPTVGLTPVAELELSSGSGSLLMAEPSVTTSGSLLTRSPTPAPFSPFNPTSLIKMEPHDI
# ETV6, sequence (P41212 whole entry): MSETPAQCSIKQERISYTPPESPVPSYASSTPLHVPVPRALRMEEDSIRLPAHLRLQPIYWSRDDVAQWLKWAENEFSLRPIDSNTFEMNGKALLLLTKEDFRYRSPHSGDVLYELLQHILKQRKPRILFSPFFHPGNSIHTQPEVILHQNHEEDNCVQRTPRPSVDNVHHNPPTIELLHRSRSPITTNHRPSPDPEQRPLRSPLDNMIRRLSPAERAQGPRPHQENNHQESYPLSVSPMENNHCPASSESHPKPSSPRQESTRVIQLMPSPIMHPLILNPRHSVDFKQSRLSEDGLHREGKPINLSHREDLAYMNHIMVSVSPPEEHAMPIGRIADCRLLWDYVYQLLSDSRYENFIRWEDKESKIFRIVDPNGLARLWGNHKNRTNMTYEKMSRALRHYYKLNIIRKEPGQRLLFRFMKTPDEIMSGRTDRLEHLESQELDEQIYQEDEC
# HSF1, sequence (Q00613 whole entry): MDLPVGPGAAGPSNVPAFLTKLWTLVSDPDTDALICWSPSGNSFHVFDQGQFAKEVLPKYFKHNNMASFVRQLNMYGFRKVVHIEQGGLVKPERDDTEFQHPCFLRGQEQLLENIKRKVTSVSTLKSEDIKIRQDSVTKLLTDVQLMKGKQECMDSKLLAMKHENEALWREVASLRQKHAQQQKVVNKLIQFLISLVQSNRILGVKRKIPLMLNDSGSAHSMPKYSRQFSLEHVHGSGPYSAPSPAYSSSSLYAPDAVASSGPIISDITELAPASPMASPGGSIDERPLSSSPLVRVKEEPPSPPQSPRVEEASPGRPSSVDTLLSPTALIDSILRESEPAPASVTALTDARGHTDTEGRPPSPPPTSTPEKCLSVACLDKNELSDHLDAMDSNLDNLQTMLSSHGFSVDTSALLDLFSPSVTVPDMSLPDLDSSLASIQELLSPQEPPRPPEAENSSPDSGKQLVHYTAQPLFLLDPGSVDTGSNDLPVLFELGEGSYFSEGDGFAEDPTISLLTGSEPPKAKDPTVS
sequence,measurement,setting,value
TGGTTC,binding signal,FEV,"1.35 fold enrichment (6-mer frequency, TF over GST control)"
same,binding signal,ETV5,"1.44 fold enrichment (6-mer frequency, TF over GST control)"
same,binding signal,HSF1,"1.27 fold enrichment (6-mer frequency, TF over GST control)"
same,binding signal,SPIC,"1.51 fold enrichment (6-mer frequency, TF over GST control)"
same,binding signal,ELF4,"1.33 fold enrichment (6-mer frequency, TF over GST control)"
same,binding signal,ELK4,"1.36 fold enrichment (6-mer frequency, TF over GST control)"
same,binding signal,ETV2,"1.33 fold enrichment (6-mer frequency, TF over GST control)"
same,binding signal,ELF3,"1.57 fold enrichment (6-mer frequency, TF over GST control)"
same,binding signal,ETV1,"1.38 fold enrichment (6-mer frequency, TF over GST control)"
same,binding signal,ERF,"1.34 fold enrichment (6-mer frequency, TF over GST control)"
same,binding signal,ETV3L,"1.36 fold enrichment (6-mer frequency, TF over GST control)"
same,binding signal,ETS2,"1.32 fold enrichment (6-mer frequency, TF over GST control)"
same,binding signal,SPDEF,"1.35 fold enrichment (6-mer frequency, TF over GST control)"
same,binding signal,ETV7,"1.48 fold enrichment (6-mer frequency, TF over GST control)"
same,binding signal,ELF5,"1.41 fold enrichment (6-mer frequency, TF over GST control)"
same,binding signal,ETV3,"1.44 fold enrichment (6-mer frequency, TF over GST control)"
same,binding signal,ETV6,"1.32 fold enrichment (6-mer frequency, TF over GST control)"
